Source: PubChem BioAssay AID1159580 (chemical genetic matrix, 2015)
In all, about 5,500 compounds went through this assay and about 2,000 (36%) were called active. Roughly 18% stayed inconclusive and do not appear here. No stated cut-off is given here; in the data, active means normalized growth mostly below about 0.91 (no sharp cut-off); inconclusive means no clear call, values can overlap the other calls; inactive means mostly above about 0.92. The list shows a part of the results.

Assay: chemical genetic growth profiling, strain panel (AID 1159580);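 further: tested at 20 µM; growth read once vehicle control cultures reached saturation at 30 °C; 1 = growth at the plate median or of vehicle wells; lower values mean less growth of the strain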
Settings: S. cerevisiae deletion strains, growth OD

Measured: normalized growth

CC(=O)O[C@@H]1c2c(ccc3ccc(=O)oc23)OC(C)(C)[C@@H]1OC(=O)CC(C)C
inactive: locus YAL021C, strain ccr4, hits give low values 1.03 | locus YAL026C, strain drs2, hits give low values 0.993 | locus YAL030W, strain snc1, hits give low values 1 | locus YBL061C, strain skt5, hits give low values 0.992 | locus YBR009C, strain hhf1, hits give low values 1.05 | locus YBR021W, strain FUR4, hits give low values 1.02 | locus YBR023C, strain chs3, hits give low values 0.991 | locus YBR171W, strain sec66, hits give low values 0.974 | locus YBR229C, strain ROT2, hits give low values 0.993 | locus YBR231C, strain swc5, hits give low values 1 | locus YBR279W, strain paf1, hits give low values 1.02 | locus YCL011C, strain gbp2, hits give low values 1.01 | locus YCL016C, strain dcc1, hits give low values 1 | locus YCL029C, strain bik1, hits give low values 1.03 | locus YCL061C, strain MRC1, hits give low values 1 | locus YCL069W, strain vba3, hits give low values 1.01 | locus YCR088W, strain abp1, hits give low values 0.997 | locus YDL005C, strain med2, hits give low values 0.995 | locus YDL035C, strain GPR1, hits give low values 1.01 | locus YDL040C, strain nat1, hits give low values 1.01 | locus YDL074C, strain BRE1, hits give low values 1.01 | locus YDL101C, strain DUN1, hits give low values 1 | locus YDL134C, strain PPH21, hits give low values 0.977 | locus YDL185W, strain tfp1, hits give low values 1.03 | locus YDL192W, strain arf1, hits give low values 1 | locus YDR001C, strain nth1, hits give low values 1.01 | locus YDR069C, strain doa4, hits give low values 1 | locus YDR101C, strain arx1, hits give low values 1.05 | locus YDR159W, strain sac3, hits give low values 0.974 | locus YDR162C, strain NBP2, hits give low values 0.976 | locus YDR195W, strain ref2 1.07 | locus YDR297W, strain sur2, hits give low values 0.994 | locus YDR318W, strain mcm21, hits give low values 0.978 | locus YDR334W, strain swr1, hits give low values 1.01 | locus YDR335W, strain msn5, hits give low values 1.02 | locus YDR388W, hits give low values 1.01 | locus YDR502C, strain sam2, hits give low values 1 | locus YEL003W, strain gim4, hits give low values 1.02 | locus YEL037C, strain rad23, hits give low values 1.01 | locus YEL061C, strain CIN8 (second series), hits give low values 1.01 | locus YEL061C, strain CIN8, hits give low values 0.978 | locus YER015W, strain faa2, hits give low values 1.01 | locus YER016W, strain bim1, hits give low values 0.995 | locus YER110C, hits give low values 1.03 | locus YER111C, strain swi4, hits give low values 1 | locus YER155C, strain BEM2 (second series), hits give low values 0.972 | locus YER155C, strain BEM2, hits give low values 1 | locus YER167W, strain BCK2, hits give low values 1 | locus YFR010W, strain ubp6, hits give low values 1.03 | locus YGL078C, strain dbp3, hits give low values 1.02 | locus YGL086W, strain mad1, hits give low values 1.03 | locus YGL167C, strain pmr1, hits give low values 0.989 | locus YGL173C, strain kem1, hits give low values 0.987 | locus YGL227W, strain vid30, hits give low values 1 | locus YGL240W, strain doc1, hits give low values 1.02 | locus YGL248W, strain PDE1, hits give low values 0.994 | locus YGL253W, strain hxk2, hits give low values 0.986 | locus YGR078C, strain PAC10, hits give low values 1 | locus YGR135W, strain pre9, hits give low values 1 | locus YGR252W, strain gcn5, hits give low values 1 | locus YHR013C, strain ard1, hits give low values 1.01 | locus YHR027C, strain rpn1, hits give low values 0.999 | locus YHR030C, strain SLT2, hits give low values 0.988 | locus YHR079C, strain IRE1 (second series), hits give low values 1.01 | locus YHR094C, strain hxt1, hits give low values 1.01 | locus YHR129C, strain ARP1, hits give low values 0.993 | locus YHR142W, strain chs7, hits give low values 0.99 | locus YHR200W, strain rpn10, hits give low values 1.03 | locus YIL066C, strain RNR3, hits give low values 0.982 | locus YIL073C, strain SPO22, hits give low values 1.01 | locus YIL125W, strain kgd1, hits give low values 1.02 | locus YIR030C, strain dcg1, hits give low values 1 | locus YJL092W, strain hpr5, hits give low values 0.998 | locus YJL095W, strain BCK1 (second series), hits give low values 0.995 | locus YJL095W, strain BCK1, hits give low values 0.94 | locus YJL115W, strain asf1, hits give low values 1.01 | locus YJL129C, strain trk1, hits give low values 0.918 | locus YJL134W, strain LCB3, hits give low values 0.994 | locus YJL154C, strain vps35, hits give low values 1.01 | locus YJL164C, strain tpk1, hits give low values 1.02 | locus YJL166W, strain qcr8, hits give low values 0.961 | locus YJL168C, strain set2, hits give low values 1.02 | locus YJL187C, strain SWE1 (second series), hits give low values 1 | locus YJL187C, strain SWE1, hits give low values 0.996 | locus YJR043C, strain POL32, hits give low values 1.03 | locus YKL009W, strain mrt4, hits give low values 1.01 | locus YKL068W, hits give low values 0.996 | locus YKL085W, strain MDH1 (second series), hits give low values 0.988 | locus YKL085W, strain MDH1, hits give low values 0.988 | locus YKL160W, strain elf1, hits give low values 0.928 | locus YKL190W, strain CNB1, hits give low values 0.989 | locus YKR001C, strain vps1, hits give low values 1.01 | locus YKR026C, strain gcn3, hits give low values 0.998 | locus YKR091W, strain srl3, hits give low values 0.997 | locus YLL001W, strain dnm1, hits give low values 0.957 | locus YLL026W, hits give low values 1 | locus YLL041C, strain sdh2, hits give low values 1 | locus YLR027C, strain aat2, hits give low values 0.999 | locus YLR039C, strain RIC1, hits give low values 0.921 | locus YLR058C, strain SHM2, hits give low values 0.982 | locus YLR102C, strain apc9, hits give low values 1.01 | locus YLR221C, strain rsa3, hits give low values 0.979 | locus YLR258W, strain gsy2, hits give low values 1.01 | locus YLR262C, strain YPT6, hits give low values 0.889 | locus YLR268W, strain sec22, hits give low values 1.03 | locus YLR320W, strain mms22, hits give low values 0.918 | locus YLR330W, strain CHS5, hits give low values 1 | locus YLR342W, strain FKS1 (second series), hits give low values 1 | locus YLR342W, strain FKS1, hits give low values 0.98 | locus YLR357W, strain rsc2, hits give low values 1.07 | locus YLR370C, strain arc18, hits give low values 1 | locus YLR371W, strain rom2, hits give low values 1.02 | locus YLR384C, strain iki3, hits give low values 1.01 | locus YLR418C, strain cdc73, hits give low values 0.947 | locus YML016C, strain PPZ1, hits give low values 0.992 | locus YML032C, strain rad52, hits give low values 0.992 | locus YML120C, strain ndi1, hits give low values 0.989 | locus YML124C, strain tub3, hits give low values 1 | locus YMR058W, strain fet3, hits give low values 1 | locus YMR078C, strain ctf18, hits give low values 1 | locus YMR125W, strain sto1, hits give low values 0.976 | locus YMR129W, hits give low values 1 | locus YMR205C, strain PFK2, hits give low values 0.878 | locus YMR223W, strain ubp8, hits give low values 0.986 | locus YMR231W, strain pep5, hits give low values 1 | locus YMR263W, strain SAP30, hits give low values 0.996 | locus YMR307W, strain GAS1, hits give low values 0.848 | locus YNL067W, strain RPL9B, hits give low values 0.998 | locus YNL209W, strain ssb2, hits give low values 1.01 | locus YNL233W, strain BNI4, hits give low values 1.02 | locus YNL248C, strain rpa49, hits give low values 0.952 | locus YNL250W, strain rad50, hits give low values 1.02 | locus YNL271C, strain bni1, hits give low values 0.999 | locus YNL298W, strain CLA4, hits give low values 1.02 | locus YNL307C, strain MCK1, hits give low values 1.01 | locus YNL322C, strain KRE1 (second series), hits give low values 1.01 | locus YNL322C, strain KRE1, hits give low values 0.995 | locus YNR049C, strain mso1, hits give low values 1.01 | locus YNR052C, strain pop2, hits give low values 1 | locus YOL012C, strain htz1 0.997 | locus YOL147C, strain pex11, hits give low values 1 | locus YOR001W, strain rrp6, hits give low values 1.03 | locus YOR061W, strain CKA2, hits give low values 0.985 | locus YOR069W, strain VPS5, hits give low values 0.992 | locus YOR070C, strain gyp1, hits give low values 1 | locus YOR080W, strain dia2, hits give low values 1.02 | locus YOR083W, strain WHI5, hits give low values 0.949 | locus YOR106W, strain vam3, hits give low values 0.968 | locus YOR136W, strain idh2, hits give low values 1.03 | locus YOR144C, strain elg1, hits give low values 1.01 | locus YOR184W, strain ser1, hits give low values 0.921 | locus YOR265W, strain rbl2, hits give low values 1.01 | locus YOR270C, strain vph1, hits give low values 0.883 | locus YOR290C, strain snf2, hits give low values 1 | locus YOR316C, strain cot1, hits give low values 1.01 | locus YPL051W, strain arl3, hits give low values 0.951 | locus YPL078C, strain atp4, hits give low values 0.93 | locus YPL106C, strain sse1, hits give low values 1.06 | locus YPL240C, strain hsp82, hits give low values 1 | locus YPL241C, strain CIN2, hits give low values 0.973 | locus YPR119W, strain clb2, hits give low values 1 | locus YPR141C, strain kar3, hits give low values 0.994 | locus YPR163C, strain tif3, hits give low values 1.01 | locus YPR167C, strain met16, hits give low values 1.01 | strain wtn01, hits give low values 1.04
active: locus YDR137W, strain rgp1, hits give low values 0.796 | locus YDR392W, strain spt3, hits give low values 0.591 | locus YLR262C, strain YPT6 (second series), hits give low values 0.794 | locus YNL071W, strain lat1, hits give low values 0.882
